Experimental data published in PubChem BioAssay (EPA / NIEHS).
Values joined by “and” are separate entries in the source; they are usually repeats but may differ in a detail not shown here. Equal values may be shown once. The source holds several records for some structures; these can differ, active in one and inactive in another. Active and inactive are the calls of the source. Rule for the calls: active = hit-call score of the fitted dose curve at least 0.9, where 1 is the maximum; inactive = score below 0.9.

Experiment: BSK_3C_SRB: Viability Assessment in the BioMAP Diversity Plus: 3C Assay (AID 2283023);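 note: fitted both ways against DMSO so a hit may be signal rise or drop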
Details: primary human endothelial cells (HUVEC)
Protocol: BSK_3C is a cell-based, multiplexed-readout assay that uses umbilical vein endothelium, a human vascular primary cell, with measurements taken at 24 hours after chemical dosing in a 96-well plate.BSK_3C_SRB is an assay component measured in the BSK_3C assay. It measures 0.1% sulforhodamine related to cell death using Sulforhodamine staining technology.Data from the assay component BSK_3C_SRB was analyzed into 1 assay endpoint. This assay endpoint, BSK_3C_SRB, was analyzed with bidirectional fitting relative to DMSO as the negative control and baseline of activity. Using a type of viability reporter, gain or loss-of-signal activity can be used to understand changes in the signaling. Furthermore, this assay endpoint can be referred to as a primary readout, because this assay has produced multiple assay endpoints where this one serves a signaling function. To generalize the intended target to other relatable targets, this assay endpoint is annotated to the cell morphology intended target family, where the subfamily is cell conformation.
The levels of cell surface (or secreted, indicated by the prefix "s") biomarker endpoints were measured by ELISA. Overt cytotoxicity to cells in confluent adherent cultures (all systems other than the BT system) was assessed by measuring total protein levels using sulforhodamine B (SRB) staining in parallel cultures at the time of biomarker measurements, indicated as SRB endpoints. For proliferation assays for adherent cell types, individual cell types are cultured at sub-confluence and relative cell numbers quantified by SRB staining at time points optimized for each system (48 h: 3C and CASM3C systems; 72 h: BT and HDF3CGF systems; 96 h: SAg system). SRB was performed by staining cells with 0.1% SRB after fixation with 10% TCA and reading wells at 560 nm.Viability and proliferation of PBMC (T cells) was quantified by Alamar Blue reduction for the SAg and BT systems. For PBMC viability (referred to as PBMC Cytotoxicity within the assay endpoint names), cells were plated (75,000/well in a 96-well plate) and then chemical samples added for 1 h before addition of activators, SEB and TSST-1 (20 ng/mL final concentration each). Cells were incubated for 90 h. Then, Alamar Blue (20 uL/well) (Invitrogen, Cat DAL1100) was added for 6 h, and the plates were read with a fluorescence microplate reader at 546/580 nm (excitation/emission). For PBMC proliferation, cells were plated and activated as above but incubated for only 16 h prior to addition of Alamar Blue. Plates were read after 6 h.

Structure (SMILES)	outcome	AC50
ClC1C(Cl)C(Cl)C(Cl)C(Cl)C1Cl (stereo not given)	inactive	18.5 µM (active) and 28.3 µM (active) and 20 µM (active)
N#Cc1c(Cl)c(Cl)c(Cl)c(C#N)c1Cl	–	2.14 µM (active)
O=S1OCC2C(CO1)C1(Cl)C(Cl)=C(Cl)C2(Cl)C1(Cl)Cl (stereo not given)	–	20 µM (active)
CN1CSC(=S)N(C)C1	–	20 µM (active)
COc1cc(OC)nc(NC(=O)NS(=O)(=O)c2cc(NC=O)ccc2C(=O)N(C)C)n1	inactive	–
CCc1ccc(C(=O)NN(C(=O)c2cc(C)cc(C)c2)C(C)(C)C)cc1	–	11.8 µM (active)
COP(=O)(OC)OC=C(Cl)Cl	inactive	–
CNC(=O)/C=C(\C)OP(=O)(OC)OC	inactive	–
CCCN(CCC)c1c([N+](=O)[O-])cc(C(F)(F)F)cc1[N+](=O)[O-]	–	24.8 µM (active)
CCC(C)(C)C(=O)OC1=C(c2ccc(Cl)cc2Cl)C(=O)OC12CCCCC2	–	26.1 µM (active)
COC(=O)c1ccccc1S(=O)(=O)NC(=O)Nc1nc(C)nc(OC)n1	inactive	–
CC1(C)C(C=C(Cl)Cl)C1C(=O)OC(C#N)c1ccc(F)c(Oc2ccccc2)c1 (stereo not given)	–	8.15 µM (active)
O=S(=O)(O)C(F)(F)C(F)(F)C(F)(F)C(F)(F)C(F)(F)C(F)(F)C(F)(F)C(F)(F)F	inactive	31.5 µM (active) and 30.8 µM (active) and 26.7 µM (active)
Clc1ccccc1-c1nnc(-c2ccccc2Cl)nn1	inactive	–
CCC(C)Nc1c([N+](=O)[O-])cc(C(C)(C)C)cc1[N+](=O)[O-] (stereo not given)	–	20.2 µM (active)
O=C(O)COc1ccc(Cl)cc1Cl	inactive	–
COC(=O)c1ccccc1CS(=O)(=O)NC(=O)Nc1nc(OC)cc(OC)n1	inactive	–
CCC(C)(NC(=O)c1cc(Cl)c(C)c(Cl)c1)C(=O)CCl (stereo not given)	–	12.2 µM (active)
O=C(Nc1ccccc1)Nc1cnns1	inactive	–

Structure (SMILES)	outcome	AC50
C#CCN1C(=O)COc2cc(F)c(N3C(=O)C4=C(CCCC4)C3=O)cc21	inactive	–
CC(C)(C)C(O)/C(=C\c1ccc(Cl)cc1Cl)n1cncn1 (stereo not given)	–	27.8 µM (active)
COc1nn(CSP(=S)(OC)OC)c(=O)s1	inactive	–
COC(=O)c1ccccc1S(=O)(=O)NC(=O)N(C)c1nc(C)nc(OC)n1	inactive	–
O=[N+]([O-])/N=C1\NCCN1Cc1ccc(Cl)nc1	inactive	–
CCOCN(C(=O)CCl)c1c(C)cccc1CC	–	18.2 µM (active)
N#CN	inactive	–
CC1(c2ccc(Oc3ccccc3)cc2)OC(=O)N(Nc2ccccc2)C1=O (stereo not given)	–	28.5 µM (active)
O=[N+]([O-])c1c(Cl)c(Cl)c(Cl)c(Cl)c1Cl	–	30.9 µM (active)
O=C(NC(=O)c1c(F)cccc1F)Nc1ccc(OC(F)(F)C(F)OC(F)(F)F)c(Cl)c1 (stereo not given)	inactive	–
CCN(CC)C(=O)SCc1ccc(Cl)cc1	inactive	–
OCCOc1ccccc1	inactive	–
CC[C@H](C)[C@H]1O[C@]2(C=C[C@@H]1C)C[C@@H]1C[C@@H](C/C=C(\C)[C@@H](O[C@H]3C[C@H](OC)[C@@H](O[C@H]4C[C@H](OC)[C@@H](O)[C@H](C)O4)[C@H](C)O3)[C@@H](C)/C=C/C=C3\CO[C@@H]4[C@H](O)C(C)=C[C@@H](C(=O)O1)[C@]34O)O2 (tested in a mixture with another compound)	–	5.58 µM (active)
CNC(=O)Oc1cccc(N=CN(C)C)c1	inactive	–
CC(C)OC(=O)Nc1cccc(Cl)c1	inactive	–
[2H]C1([2H])[n+]2ccccc2-c2cccc[n+]2C1([2H])[2H]	inactive	–
CCOC1Oc2ccc(OS(C)(=O)=O)cc2C1(C)C (stereo not given)	–	24.1 µM (active)
CCCN(CCOc1c(Cl)cc(Cl)cc1Cl)C(=O)n1ccnc1	–	32 µM (active)
Cc1[nH]c(=O)n(C(C)(C)C)c(=O)c1Cl	inactive	–
